From PubChem BioAssay
Active and inactive are the calls of the source. Unless noted, the rule behind the calls is not given here.

Tests used:
[1] = HepG2 liver cancer cell viability effects, profiling panel, resazurin fluorescence, 24 h, PK04 Diversity Set (AID 1172); conditions: higher = more signal
[2] = basal S. cerevisiae growth modulation, no modifier, primary screen, OD600, strain BY4716, 24 h, basal condition (AID 1173); conditions: OD600, 24 h, higher = more signal, called active from +8 up or from −8 down
[3] = MM1S myeloma cell viability, profiling panel, resazurin fluorescence, basal, 24 h, PK04 Diversity Set (AID 1174); conditions: higher = more signal, called active from +8 up or from −8 down;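 note: MM1S multiple myeloma cell line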
[4] = molecular target: Dihydroorotate dehydrogenase (quinone), mitochondrial (Plasmodium falciparum (isolate 3D7)) (UniProt Q08210); test: PfDHODH enzyme inhibitors, primary screen, biochemical, C-terminal His tag, absorbance 600 nm (AID 1175); conditions: DCIP absorbance 600 nm, higher = more signal, called active from +8 up or from −8 down;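 note: recombinant parasite enzyme with a five histidine tag at its C terminus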
[5] = P. aeruginosa biofilm formation inhibitors, primary screen, strain PAO1, LB-PBS medium, absorbance 600 nm (AID 1176); conditions: P. aeruginosa PAO1 growth/biofilm, A600, 12 h; higher = more signal
[6] = S. cerevisiae RM11-1a growth modifiers, primary screen, strain RM11-1a, OD600, basal, 24 h (AID 1177); conditions: OD600, 24 h, higher = more signal, called active from +8 up or from −8 down;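 note: cultures grown under basal conditions with no added stressor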
[7] = E. coli acrAB mutant growth effects, primary screen, E. coli filamentation inducers, strain DRC39, OD650, 24 h (AID 1178); conditions: higher = more signal, called active from +8 up or from −8 down;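 note: growth measured as culture turbidity by optical density at 650 nm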
[8] = E. coli acrAB mutant growth effects, primary screen, E. coli filamentation inducers, strain DRC39, OD650, 48 h (AID 1179);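 note: screen aims at cell division blockers that make cells filament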; conditions: E. coli DRC39 delta-acrAB growth, higher = more signal, called active from +8 up or from −8 down
[9] = RPMI8226 myeloma cell viability, profiling panel, resazurin fluorescence, basal, 24 h, PK04 Diversity Set (AID 1180); conditions: higher = more signal;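 note: RPMI8826 multiple myeloma cell line at 5000 cells per well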
[10] = molecular target: E3 ubiquitin-protein ligase XIAP (Homo sapiens) (UniProt P98170); test: XIAP binders, primary screen, biophysical, small-molecule microarray, fluorescence 635 nm (AID 1181); conditions: small-molecule microarray binding, higher = more signal;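 note: score merges 667 nm emission and signal to noise over triplicate slides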
[11] = test system: XIP peptide (Xip251-270) binding; test: small-molecule binders of XIP peptide, primary screen, biochemical, small-molecule microarray, fluorescence 635/667 nm, 0.1 µg/mL protein (AID 1182); conditions: fluorescent protein binding, 635 nm, higher = more signal, called active from +8 up or from −8 down
XIP peptide (Xip251-270) = test: small-molecule binders of XIP peptide, primary screen, biochemical, small-molecule microarray, fluorescence 635/667 nm, 0.5 µg/mL protein (AID 1183); conditions: small-molecule microarray binding, fluorescence 635 nm; higher = more signal
[12] = Plasmodium falciparum growth inhibition, primary screen, strain 3D7, DAPI fluorescence, 100 nL (AID 1184);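 note: parasites grown inside human red blood cells in medium with human serum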; conditions: P. falciparum 3D7 growth, 3 d, higher = more signal
[13] = molecular target: Homeobox protein Hox-A13 (Mus musculus) (UniProt Q62424); test: inhibitors of HoxA13-DNA binding, primary screen, biochemical, fluorescence polarization, labeled oligonucleotide (AID 1185); conditions: 15 min, higher = more signal, called active from +8 up or from −8 down
[14] = inhibitors of hydroxyurea-induced Chk1 phosphorylation, primary screen, imaging, HeLa, phospho-Chk1 antibody, percent positive cells (AID 1186); conditions: hydroxyurea-induced phospho-Chk1 immunofluorescence imaging, higher = more signal
[15] = inhibitors of hydroxyurea-induced Chk1 phosphorylation, primary screen, imaging, HeLa, phospho-Chk1 nuclear intensity (AID 1187); conditions: hydroxyurea-induced phospho-Chk1 immunofluorescence imaging, higher = more signal

Dihydroorotate dehydrogenase (quinone), mitochondrial (Plasmodium falciparum (isolate 3D7)), sequence (Q08210 whole entry, looked up): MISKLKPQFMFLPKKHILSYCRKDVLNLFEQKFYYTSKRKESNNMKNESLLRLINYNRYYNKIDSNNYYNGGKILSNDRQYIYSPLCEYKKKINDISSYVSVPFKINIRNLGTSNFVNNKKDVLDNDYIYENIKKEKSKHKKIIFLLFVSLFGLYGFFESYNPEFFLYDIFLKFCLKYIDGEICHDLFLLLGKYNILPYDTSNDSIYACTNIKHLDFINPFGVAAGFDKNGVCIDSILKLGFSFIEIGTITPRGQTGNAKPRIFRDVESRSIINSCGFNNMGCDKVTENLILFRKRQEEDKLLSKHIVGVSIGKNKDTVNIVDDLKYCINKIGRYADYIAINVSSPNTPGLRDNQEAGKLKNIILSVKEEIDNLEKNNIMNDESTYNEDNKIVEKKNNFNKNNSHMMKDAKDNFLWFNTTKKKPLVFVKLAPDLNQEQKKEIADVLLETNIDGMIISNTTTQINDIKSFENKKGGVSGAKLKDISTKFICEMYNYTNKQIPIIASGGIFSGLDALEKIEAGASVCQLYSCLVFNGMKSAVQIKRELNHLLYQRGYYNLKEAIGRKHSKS
Homeobox protein Hox-A13 (Mus musculus), sequence (Q62424 whole entry, looked up): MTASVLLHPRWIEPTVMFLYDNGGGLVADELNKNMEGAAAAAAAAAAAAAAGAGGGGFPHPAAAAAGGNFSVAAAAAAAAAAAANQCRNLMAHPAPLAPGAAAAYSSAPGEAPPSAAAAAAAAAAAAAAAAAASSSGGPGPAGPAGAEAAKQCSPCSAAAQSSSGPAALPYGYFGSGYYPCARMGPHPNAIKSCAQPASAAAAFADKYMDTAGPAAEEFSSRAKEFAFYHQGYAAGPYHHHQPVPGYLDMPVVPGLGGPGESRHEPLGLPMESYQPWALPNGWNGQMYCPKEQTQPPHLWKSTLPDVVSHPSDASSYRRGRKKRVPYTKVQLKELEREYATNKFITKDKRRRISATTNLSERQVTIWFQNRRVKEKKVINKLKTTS
E3 ubiquitin-protein ligase XIAP (Homo sapiens), sequence (P98170 whole entry, looked up): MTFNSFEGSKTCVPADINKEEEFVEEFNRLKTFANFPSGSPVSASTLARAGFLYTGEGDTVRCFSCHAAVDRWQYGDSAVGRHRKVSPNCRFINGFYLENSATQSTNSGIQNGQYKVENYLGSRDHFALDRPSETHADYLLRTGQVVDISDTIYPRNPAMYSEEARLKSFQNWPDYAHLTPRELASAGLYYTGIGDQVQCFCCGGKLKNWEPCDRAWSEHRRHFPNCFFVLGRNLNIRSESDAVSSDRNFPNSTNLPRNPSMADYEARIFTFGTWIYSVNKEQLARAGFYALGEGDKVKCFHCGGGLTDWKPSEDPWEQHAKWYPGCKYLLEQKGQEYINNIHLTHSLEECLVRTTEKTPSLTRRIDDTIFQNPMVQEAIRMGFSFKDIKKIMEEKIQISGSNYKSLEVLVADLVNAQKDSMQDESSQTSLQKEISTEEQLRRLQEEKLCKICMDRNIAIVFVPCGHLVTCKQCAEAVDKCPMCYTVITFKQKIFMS

SMILES | z-score [1] | z-score [2] | z-score [3] | composite z-score [4] | z-score [5] | z-score [6] | z-score [7] | z-score [8] | z-score [9] | composite z-score [10] | composite z-score [11] | composite z-score (XIP peptide (Xip251-270)) | z-score [12] | z-score [13] | z-score [14] | z-score [15]
C=C(C(=O)CC[C@H](OC(C)=O)c1cccc(OCCO)c1)C(C)C | -1.23 | -0.105 (inactive) | -0.748 (inactive) | -0.781 (inactive) | -0.411 (inactive) | 0.0297 (inactive) | -1.04 (inactive) | -0.86 (inactive) | -0.559 | 0.0454 | -0.252 (inactive) | 0.565 | -1.96 | -4.74 (inactive) | 0.885 (inactive) | 0.41 (inactive)
O=C1O[C@@H](c2ccccc2)[C@@H](c2ccccc2)N2[C@@H](c3ccc(O)cc3)[C@]3(C(=O)Nc4ccc(C#CC5=CCCCC5)cc43)[C@@H](C(=O)N3CCN(c4ncccn4)CC3)[C@H]12 | 1.48 | -0.066 (inactive) | -0.0922 (inactive) | -0.824 (inactive) | -0.0478 (inactive) | 0.207 (inactive) | -0.289 (inactive) | -0.348 (inactive) | -0.385 | 0.118 | -0.168 (inactive) | 0.657 | -1.97 | 0.676 (inactive) | -0.0981 (inactive) | -0.0223 (inactive)
COc1ccc(NC(=O)O[C@H]2[C@H](OC(=O)Nc3ccc4c(c3)OCO4)[C@@H](OC(=O)Nc3ccc4c(c3)OCO4)[C@@H](OC)O[C@@H]2CO)cc1 | -0.315 | 1.96 (inactive) | -0.844 (inactive) | -0.445 (inactive) | 2.33 (inactive) | 1.56 (inactive) | 1.13 (inactive) | 0.0559 (inactive) | -0.85 | -0.102 | 1.61 (inactive) | 0.877 | -2.04 | -6.9 (inactive) | -0.0538 (inactive) | 0.419 (inactive)
COc1ccc(C(O)C2C=CC3C(=O)N(C)C(=O)C3N2N2CCCCC2)cc1 (centres undefined) | -0.197 | 0.381 (inactive) | -0.8 (inactive) | 0.0624 (inactive) | 0.49 (inactive) | -0.378 (inactive) | -0.584 (inactive) | -0.858 (inactive) | -0.267 | 0.0728 | 0.568 (inactive) | 0.37 | -0.0513 | -4.16 (inactive) | -1.52 (inactive) | -1.31 (inactive)
O=C1O[C@@H](c2ccccc2)[C@@H](c2ccccc2)N2[C@@H](c3ccccc3OCCO)[C@]3(C(=O)Nc4ccc(C#CCCO)cc43)[C@@H](C(=O)N3CCN(c4ncccn4)CC3)[C@H]12 | 0.261 | 1.73 (inactive) | -0.901 (inactive) | 0.286 (inactive) | 0.393 (inactive) | 2.47 (inactive) | 0.245 (inactive) | -0.289 (inactive) | -1.7 | -0.0622 | 0.665 (inactive) | 0.617 | -2.05 | -1.33 (inactive) | -0.0995 (inactive) | 0.113 (inactive)
CCOC(=O)C[C@H]1[C@H](OC(=O)c2ccc(-c3ccccc3)cc2)[C@@H](NC(=O)c2ccc3ccccc3c2)c2cc(OCCCO)ccc2N1C(=O)c1ccc2ccccc2n1 | -0.138 | -0.158 (inactive) | 0.175 (inactive) | -0.746 (inactive) | 0.927 (inactive) | -0.736 (inactive) | -0.936 (inactive) | -0.808 (inactive) | -0.152 | -0.394 | 0.0454 (inactive) | 0.338 | 0.563 | -1.16 (inactive) | -0.361 (inactive) | -0.561 (inactive)
COc1cc(CO)cc(I)c1O[C@H]1C=C(C(=O)NCCO)C[C@@H](N(Cc2ccc(F)cc2)C(=O)C2CCCO2)[C@@H]1O (some centres undefined) | 0.266 | -1.96 (inactive) | 0.695 (inactive) | -0.737 (inactive) | 0.507 (inactive) | -0.254 (inactive) | 2.94 (inactive) | 2.03 (inactive) | 0.562 | -0.165 | -0.192 (inactive) | -0.318 | 0.463 | -4.27 (inactive) | 0.36 (inactive) | 0.824 (inactive)
C[C@]1(C(=O)NC2CC2)c2ccccc2C(=O)N(Cc2ccc(OC(F)(F)F)cc2)[C@H]1c1ccc(CO)cc1 | -0.268 | -0.708 (inactive) | 0.191 (inactive) | 0.0758 (inactive) | -0.109 (inactive) | -0.474 (inactive) | 0.0997 (inactive) | 0.054 (inactive) | -0.254 | -0.225 | 0.282 (inactive) | -0.923 | 0.516 | -3.59 (inactive) | -0.0307 (inactive) | -0.521 (inactive)
CON(C)C(=O)C=C1C[C@@H](c2cccc(Cl)c2)O[C@@H](c2cccc(Cl)c2)O1 | 0.485 | -0.283 (inactive) | 0.0896 (inactive) | -0.558 (inactive) | -0.184 (inactive) | 1.21 (inactive) | -0.471 (inactive) | 0.134 (inactive) | 0.515 | -0.0827 | 2.75 (inactive) | 0.454 | -2 | -3.48 (inactive) | -0.0938 (inactive) | -0.0296 (inactive)
